The entries come from a sample that favours hits as a whole.
PRC2 inh: inhibitors of human EZH2/PRC2 methyltransferase; Q15910; PRC2 H3K27 methylation, DELFIA TRF, 1 h; inhibition, % at 12.5 µM; 0.35% of 57,000 active;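 active = mean inhibition of replicates at least 50% and every single replicate also reaching 50%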;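 note: dimethyl H3K27 on biotinylated H3 21-44 peptide detected by antibody; plate controls were median neutral control wells for no effect and median positive control wells for full effect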
Target sequence (Q15910 whole entry, looked up): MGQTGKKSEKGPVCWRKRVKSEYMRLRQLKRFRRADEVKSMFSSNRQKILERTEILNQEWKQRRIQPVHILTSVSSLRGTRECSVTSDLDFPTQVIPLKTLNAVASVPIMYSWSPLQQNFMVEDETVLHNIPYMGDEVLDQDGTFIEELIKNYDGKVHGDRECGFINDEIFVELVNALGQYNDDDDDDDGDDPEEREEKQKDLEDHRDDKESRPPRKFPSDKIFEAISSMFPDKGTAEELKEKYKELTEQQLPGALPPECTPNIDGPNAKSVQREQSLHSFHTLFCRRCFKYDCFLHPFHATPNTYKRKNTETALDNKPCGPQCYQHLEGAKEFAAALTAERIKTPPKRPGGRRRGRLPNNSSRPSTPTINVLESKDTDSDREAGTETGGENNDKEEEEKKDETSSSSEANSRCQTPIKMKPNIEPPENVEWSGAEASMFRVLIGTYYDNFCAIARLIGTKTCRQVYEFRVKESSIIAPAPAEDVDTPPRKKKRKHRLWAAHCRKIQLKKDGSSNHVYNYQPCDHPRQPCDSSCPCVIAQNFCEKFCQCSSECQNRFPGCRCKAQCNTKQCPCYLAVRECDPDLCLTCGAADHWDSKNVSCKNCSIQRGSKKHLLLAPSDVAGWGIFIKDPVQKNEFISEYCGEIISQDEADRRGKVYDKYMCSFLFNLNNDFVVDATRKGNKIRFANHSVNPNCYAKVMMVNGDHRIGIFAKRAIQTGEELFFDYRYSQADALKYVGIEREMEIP
* hit, by the source's call.

For O=C(CCCCC(=O)N/N=C/c1ccc(-c2cccc(Cl)c2)o1)NO the results were PRC2 inh -1.
C[C@@H]1O[C@@H](O[C@@H]2[C@@H](O)[C@H](OCCc3ccc(O)c(O)c3)O[C@H](CO[C@@H]3OC[C@](O)(CO)[C@H]3O)[C@H]2OC(=O)/C=C/c2ccc(O)c(O)c2)[C@H](O[C@@H]2OC[C@H](O)[C@H](O)[C@H]2O)[C@H](O)[C@H]1O was read as PRC2 inh 68*.
`O=C(O)CC(CCc1ccccc1)OC1OC(CO)C(O)C(O)C1O` (centres undefined) gave PRC2 inh 98*.
`COC(=O)c1ccc(/C=N/NC(=O)c2ccccc2O)cc1` gave PRC2 inh 20.
For CCOC(=O)c1c(-c2ccc(Cl)cc2)csc1NC(=O)C1CCCCC1C(=O)O (centres undefined) the results were PRC2 inh 58*.
C[C@H](CO)N1C[C@H](C)[C@H](CN(C)Cc2cccc(F)c2)Oc2cc(-c3ccccc3)ccc2S1(=O)=O was read as PRC2 inh 38.
Screening CCOC(=O)c1c(NC(=O)CSc2ncn[nH]2)sc2c1CCCCC2 returned PRC2 inh 6.
`Cc1ccccc1CN1C(=O)C(O)(CC(=O)c2ccncc2)c2cc(Cl)ccc21` (centres undefined) gave PRC2 inh -14.
`C[C@@H]1O[C@@H](OC[C@H]2O[C@@H](Oc3ccc(O)cc3)[C@H](O)[C@@H](OC(=O)c3ccc(O)cc3)[C@@H]2O)[C@H](O)[C@H](O)[C@H]1O` gave PRC2 inh 38.
For CC(C)CC#Cc1ccc2c(c1)O[C@@H](CN(C)Cc1ccc(F)cc1)[C@H](C)CN([C@H](C)CO)S2(=O)=O the results were PRC2 inh 6.
O=C(CSc1ncn[nH]1)N(c1ccccc1)c1ccccc1 was read as PRC2 inh 4.
`COC(=O)C1=CO[C@@H](O[C@@H]2O[C@H](CO)[C@@H](O)[C@H](O)[C@H]2O)[C@@H]2[C@@H](C)[C@@H](O)[C@@H](OC(=O)/C=C/c3ccc(O)c(O)c3)[C@H]12` gave PRC2 inh 11.
O=C1C[C@@H](c2ccccc2)Oc2cc(O)cc(O)c21 was read as PRC2 inh -14.
For CCn1c(SCC(=O)Nc2ccccc2OC)nnc1-c1c[nH]c2ccccc12 the results were PRC2 inh -5.
Cc1cc2nn(-c3ccccc3)nc2cc1NC(=O)C(C)(C)Oc1ccc(Cl)cc1 was read as PRC2 inh 16.
For CCCCN1C(=O)[C@H]2Cc3c([nH]c4ccccc34)[C@H](c3ccc(OC)cc3)N2C1=O the results were PRC2 inh -12.
`C[C@@H]1O[C@@H](O[C@@H]2CC[C@@]3(C)C(CC[C@]4(C)C3CC=C3[C@@H]5CC(C)(C)CC[C@]5(C(=O)O[C@@H]5O[C@H](CO)[C@@H](O)[C@H](O)[C@H]5O)CC[C@]34C)[C@]2(C)CO)[C@H](O)[C@H](O[C@@H]2OC[C@@H](O)[C@H](O)[C@H]2O)[C@H]1O` (some centres undefined) gave PRC2 inh -5.
Screening CC(=O)c1cc(C)c(O)c(COC2OC(CO)C(O)C(O)C2O)c1O (centres undefined) returned PRC2 inh 18.
For C[C@@H]1CN([C@H](C)CO)S(=O)(=O)c2ccc(Br)cc2O[C@H]1CN(C)Cc1cccc(C(=O)O)c1 the results were PRC2 inh 1.
For CCOC(=O)c1c(NC(=O)CSc2nc3ccccc3c(=O)[nH]2)sc2c1CCCC2 the results were PRC2 inh 76*.
Screening O=C(N/N=C/c1ccc(-c2cccc(Cl)c2)o1)c1ccccn1 returned PRC2 inh 6.
CSc1nc(SCC(=O)Nc2cccc(C)c2)c2c3c(sc2n1)CCCC3 was read as PRC2 inh 3.
For C[C@@H]1O[C@@H](Oc2cc(O)c3c(=O)c(O[C@@H]4O[C@@H](C)[C@H](O)[C@@H](O[C@@H]5OC[C@@H](O)[C@H](O)[C@H]5O)[C@H]4O[C@@H]4O[C@H](CO)[C@@H](O)[C@H](O)[C@H]4O)c(-c4ccc(O)cc4)oc3c2)[C@H](O)[C@H](O)[C@H]1O the results were PRC2 inh 15.
Screening COc1cc(-c2oc3cc(O)cc(O)c3c(=O)c2OC2OC(CO[C@@H]3O[C@@H](C)[C@H](O)[C@@H](O)[C@H]3O)C(O)C(O)C2O)ccc1O (some centres undefined) returned PRC2 inh 23.
For COc1ccc(I)cc1C(Nc1cc(C)ccn1)c1ccc2cccnc2c1O (centres undefined) the results were PRC2 inh -35.
`N#Cc1cccc(NCCN2CCNC2=O)n1` gave PRC2 inh -10.
For O=C(Nc1sccc1C(=O)N1CCOCC1)c1cc2ccccc2oc1=O the results were PRC2 inh 7.
For COc1cc(CO)ccc1OC(C)=O the results were PRC2 inh 6.
`COc1cccc(NC(=O)c2c(NC(=O)c3cccnc3)sc3c2CCC3)c1` gave PRC2 inh 48.
For O=C(OCc1nc2ccccc2s1)c1ccco1 the results were PRC2 inh -1.
CN(CC(=O)Nc1cccc(Cl)c1)S(=O)(=O)c1ccc2ccccc2c1 was read as PRC2 inh 42.
COc1ccc(OC)c(C2C(C(=O)c3ccco3)C(=O)C(=O)N2Cc2cccnc2)c1 (centres undefined) was read as PRC2 inh -11.
`O[C@@H]1[C@@H](O)[C@H](OC/C=C/c2ccccc2)O[C@H](CO[C@@H]2OC[C@H](O)[C@H](O)[C@H]2O)[C@H]1O` gave PRC2 inh 90*.
CCCCN(CCCC)c1ccc(/C=N/NC(=O)c2ccccc2O)cc1 was read as PRC2 inh 19.
`COc1ccc([Si](C)(C)[C@@H]2[C@@H](CCO)O[C@]3(C(=O)N(c4ccccc4)c4ccccc43)[C@H]2C)cc1` gave PRC2 inh 51*.
Screening Nc1nc(SCC(=O)c2ccc(Oc3ccccc3)cc2)n[nH]1 returned PRC2 inh -10.
For C[C@@H]1CN([C@H](C)CO)C(=O)c2cc(C#Cc3ccncc3)cnc2O[C@H]1CN(C)CC1CCOCC1 the results were PRC2 inh 100*.
For O=C(CCCCC(=O)N/N=C/c1ccc(-c2ccccc2)cc1)NO the results were PRC2 inh 25.
`O=C(CSc1nnc(-c2ccncc2)n1-c1ccccc1)c1ccc([N+](=O)[O-])cc1` gave PRC2 inh -12.
Screening CC(=O)c1cccc(NC(=O)CSc2nc(-c3ccccc3)c(-c3ccccc3)o2)c1 returned PRC2 inh 31.
CC1=CC(=O)C2C(C)(C)CC(O)CC2(C)C1(O)CO (centres undefined) was read as PRC2 inh 11.
Clc1nc(Cl)c2cc(Br)ccc2n1 was read as PRC2 inh 32.
For CCOC(=O)[C@H](Cc1ccccc1)NC(=O)CN=[N+]=[N-] the results were PRC2 inh 16.
CC(=O)Nc1ccc(NC(=O)CN(c2ccc(C)cc2C)S(C)(=O)=O)cc1 was read as PRC2 inh -6.
`Cc1nc(-c2ccccc2)sc1-c1nnc(-c2cccc3ccccc23)o1` gave PRC2 inh -7.
For C[C@@H]1O[C@@H](Oc2ccc(C3Oc4cc(O)cc(O)c4C(=O)C3O)cc2O)[C@H](O)[C@H](O)[C@H]1O (some centres undefined) the results were PRC2 inh 97*.
Screening Cn1nnnc1SCC(=O)Nc1ccc(N2CCOCC2)c(Cl)c1 returned PRC2 inh 2.

Source: PubChem BioAssay (Broad Institute)
